Compounds without any hit were thinned out: in the full panel of roughly 83,000, 20% have a hit.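 In brief: 96-well plates, 48 h treatment, single concentration, percent growth endpoint.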 Calls of active or inactive are those of the source. The calls were made as follows: active = growth percent below 10; inactive = the rest.

Consider 13 compounds from PubChem BioAssay (NCI).

The test relates to NCI-H322M lung. Kind of test: NCI-60 one-dose screen, 48 h (100 = growth as untreated, 0 = no growth, -100 = all killed). The settings on record: 10 µM unless noted.
Consider `Cc1ccc(Cl)cc1NC(=O)c1cc2ccccc2cc1O`, for which the growth is -3.32% (active).
With `COc1ccc(NC(=O)CSc2nc(C)c(C(C)=O)n2-c2ccc([N+](=O)[O-])cc2)cc1` the figure was 92.7% (inactive); with `O=C(NC(Cc1nnc2n(Cc3ccccc3)c(=O)c3c4c(sc3n12)CCCC4)c1ccc(Cl)cc1)c1ccccc1` (stereo not drawn), 108% (inactive); with `COc1cc(C2CC(=O)Nc3c2c(C)nn3-c2nc3ccccc3[nH]2)c(OC)c(OC)c1OC` (stereo not drawn), 95.2% (inactive).
Regarding `Cn1c(-c2c(N)n(Cc3ccc(C(F)(F)F)cc3)c3nc(C#N)c(C#N)nc23)nc2ccccc21`, the growth was -4.98% (active).
In the case of `N#Cc1c(-c2ccccc2)cc(-c2ccc(Nc3nc(Nc4ccc(F)cc4)nc(Nc4ccc(F)cc4)n3)cc2)nc1N`, the growth was 96.2% (inactive).
For the compound `Cc1c(O)cc(-c2cnc(N/N=C\c3ccc(Cl)cc3)s2)c(O)c1C`, the growth was 96.9% (inactive).
The result for `COc1ccc2c(c1)O/C(=C\c1cccc(OCC(=O)Nc3nc4ccccc4s3)c1)C2=O` reads 106% (inactive); that for `Cn1c2c(c3ccc(Cl)c(Cl)c31)C(C#N)C1(CCNCC1)NC2=O` (stereo not drawn), 55.3% (inactive); that for `COc1ccc(C2=NN(C(=O)c3cc(OC)c(OC)c(OC)c3)C(c3ccc(Cl)cc3)C2)cc1OC` (stereo not drawn), 55.7% (inactive).
With `CCN(CC)CCN1CC(O)=C(c2nc(-c3ccc(Cl)cc3)cs2)C1=N` the figure was 15.6% (inactive); with `C=C(C)[C@@H]1CC=C2c3sc(-c4ccc(C)cc4)nc3C[C@@H](C)[C@]2(C)C1`, 101% (inactive); with `COC(=O)c1c2c(c[n+]([O-])c1C)C(=O)C=CC2=O`, 110% (inactive).
